Source: PubChem BioAssay
A549 tox = counter-screen for Nrf2 inhibitors: cytotoxicity in A549 cells. A549 ARE-Fluc cells, CellTiter-Fluor viability, 18-24 h. Potency, µM (highest dose often 46 µM), most hits filed as inhibitors. hit rate 0.16% among 390,000
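A549 ARE-Fluc cells in 5% FBS OPTI-MEM, 5000 cells/well, rested 2 h then exposed to compounds in concentration-response for 18-24 h at 37 °C. Viability by CellTiter-Fluor fluorescence (Ex 405/Em 525) after 30 min; luciferase luminescence (BugLite, 15 min, RT) read afterwards.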
Pin1 inh = blocks the human prolyl isomerase Pin1 | Q13526 | Pin1 FP peptide displacement, HiFluor488, 10 min | Potency, µM (series often up to 115 µM), most hits filed as inhibitors | hit rate 0.009% among 390,000 | AID 504891; active means well fitted inhibition curve with a large enough effect in the polarisation, with a control signal flat, not every such curve was filed as active; inconclusive means small, poorly fitted or top-dose-only effect, or effect the other way, or a change in a side signal; inactive means no such curve, though single readings can be large or run the other way; the % refers to the polarisation
Target sequence (Q13526 whole entry, looked up): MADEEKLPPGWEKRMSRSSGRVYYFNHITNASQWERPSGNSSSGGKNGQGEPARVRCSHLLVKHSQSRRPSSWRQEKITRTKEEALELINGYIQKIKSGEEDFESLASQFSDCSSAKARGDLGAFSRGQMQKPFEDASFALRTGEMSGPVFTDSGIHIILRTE
Nrf2 ARE act = activates Nrf2 signaling; AREc32 ARE-luciferase reporter (MCF7-derived line), luminescence, 24 h; Potency, µM (highest dose often 46.1 µM), usual class: activators; hit rate 0.31% among 410,000; further: nearly all actives have a fitted effect of over 65% in size
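Luminescent ARE reporter assay in AREc32_Fluc cells: overnight plating at 37 deg C, 24 hr compound incubation, Steady-Glo added, 30 min RT before reading.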
Nrf2 inh = Nrf2 pathway inhibition; A549 ARE-Fluc reporter, luciferase luminescence, 18-24 h; Potency, µM (doses to about 46 µM), hits mostly inhibitors; hit rate 2.1% among 360,000; further: nearly all actives have a fitted effect of over 60% in size
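Nrf2 function is reported as luminescence of an ARE-controlled luciferase in A549 cells. Compounds were tested at several concentrations, and a CellTiter-Fluor read on the same wells flagged cytotoxicity.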
Each line names hits and unclear results; the compound was inactive in the other large screens; ! = a repeat was not active. This is a sample that favours compounds with a hit; in the whole collection about 2.2% have one here. Unless noted, the call rests on the fitted dose curve; in most records, active means well fitted curve in the direction sought with a large enough effect; inconclusive means small, poorly fitted or top-dose-only effect, or another doubt; inactive means no such curve, though single readings can be large; an effect the other way counts as inactive or inconclusive.

O=C(O)/C=C/c1cc(F)c(S(=O)(=O)N2CCN(S(=O)(=O)c3ccc4c(c3)OCCO4)CC2)cc1F	none (no result: Nrf2 ARE act)
Nc1ncnc2c1C(c1ccccc1)c1c(ccc3ccccc13)O2 (stereo not given)	A549 tox inconclusive, Nrf2 inh 18µM!
Cc1c(C(C)C)c(=O)n(-c2ccc(S(=O)(=O)NCc3ccccc3)cc2)n1C	Nrf2 inh 7.31µM
CC(=O)N1CCN(c2ccc(NS(=O)(=O)c3ccc4c(c3)CC(=O)N4)cc2)CC1	Pin1 inh inconclusive (no result: Nrf2 ARE act)
COc1cccc(NC(=O)C2CCN(S(=O)(=O)c3ccc4c(c3)NC(=O)C(C)S4)CC2)c1 (stereo not given)	Nrf2 inh inconclusive
CCCc1ccc(OCC(=O)Nc2sc3c(c2C(=O)OCC)CCC(C(C)(C)C)C3)cc1 (stereo not given)	none
C/C(=N\Nc1nccnc1Cl)c1ccc(O)cc1	none
O=C(NCc1ccccc1)c1c(Cl)nc(Cl)c(Cl)c1Cl	Nrf2 ARE act 10µM
CCN1C(=O)/C(=C\C=C2/C=CC=CN2CC)SC1=S	A549 tox 14.6µM, Pin1 inh inconclusive, Nrf2 inh inconclusive
COc1ccc(CCNC(=O)C(=O)NCC(c2ccco2)S(=O)(=O)c2ccc(F)cc2)cc1 (stereo not given)	none (no result: Nrf2 inh)
COc1ccc(C2=Nc3ccccc3OC2)cc1	Nrf2 ARE act 11µM, Nrf2 inh inconclusive
CCOc1ccccc1C(=O)Nc1cc2c(cc1N1CCCCC1)n(C)c(=O)n2C	A549 tox inconclusive, Nrf2 inh 23.1µM
Cc1nc2cc(-c3ccccc3)nn2c(C)c1CCC(=O)N1CCN(c2ccc(F)cc2)CC1	Nrf2 inh 5.17µM
CCC1CN(C(=O)N2CCC(C(=O)NCCCc3ccccc3)CC2)c2ccccc2O1 (stereo not given)	Nrf2 inh inconclusive
CCOC(=O)c1c(C)[nH]c(C)c1C(=O)CSc1nc2ccccc2c(=O)n1-c1ccc(F)cc1	A549 tox inconclusive, Nrf2 inh 23.1µM
COc1ccc(C2/C=C\CN(C(=O)CC(C)(C)C)C(C)C(=O)N2Cc2ccc(F)cc2)cc1 (stereo not given)	Pin1 inh inconclusive (no result: Nrf2 ARE act)
CCn1c(N2CCN(S(=O)(=O)c3ccc(OC)cc3)CC2)nc2ccccc21	Pin1 inh inconclusive, Nrf2 inh 21µM
COc1ccc(S(=O)(=O)N(C)C)cc1NC(=O)C1CCN(c2ncnc3sc(C)c(C)c23)CC1	A549 tox inconclusive, Nrf2 inh 11.6µM
CC1CN(S(=O)(=O)c2ccc(C(=O)Nc3nc(-c4cc5ccccc5o4)cs3)cc2)CC(C)O1 (stereo not given)	A549 tox 7.3µM, Nrf2 inh 3.7µM
Clc1nc(NCC2CCCO2)c2[nH]cnc2n1 (stereo not given)	none (no result: Nrf2 ARE act)
COc1cccc(NC(=O)c2ccc3nc(Cc4ccccc4)oc3c2)c1	none (no result: Nrf2 inh)
O=C(CSc1ncc2c(n1)-c1ccccc1N(Cc1ccccc1)S2(=O)=O)Nc1ccccc1	none
COc1cccc(C(=O)/C=C2\Sc3ccccc3N2C)c1	Nrf2 inh inconclusive
CCc1ccc(N2C(=O)N(CC(=O)C(C)(C)C)c3ccccc3S2(=O)=O)cc1	none (no result: Nrf2 inh)
Cc1ccc(CNC(=O)c2cc3sc(Cl)cc3n2C)cc1	Nrf2 inh inconclusive
Cc1sc2ncn(CC(=O)NCCCC(=O)Nc3ccc(C(C)C)cc3)c(=O)c2c1C	A549 tox inconclusive, Nrf2 inh 29µM
O=c1c(-c2cc(-c3ccc(F)cc3)nc3c2COc2ccc(Cl)cc2-3)coc2ccc(F)cc12	none
CC(C)C(NS(=O)(=O)c1c(Cl)cccc1Cl)C(=O)OCC(=O)c1c[nH]c2ccccc12 (stereo not given)	A549 tox inconclusive, Pin1 inh inconclusive, Nrf2 inh 23.1µM
Cc1ccc(C)c(NS(=O)(=O)c2ccc3c4c(cccc24)C(=O)N3)c1	Nrf2 inh 18µM
CC(C)C[C@@H]1NC(=O)[C@H](Cc2ccccc2)N(C)C(=O)[C@H](C)NC(=O)c2ccccc2NC(=O)[C@H](Cc2ccc(O)cc2)N(C)C1=O	A549 tox inconclusive, Nrf2 inh 23µM
N/C(=N\OC(=O)c1ccco1)c1ccccc1	Nrf2 ARE act 18µM, Nrf2 inh inconclusive
CCc1ccc(NC(=O)CC2C(=O)N(c3cccc(C)c3)C(=O)N2Cc2ccco2)cc1 (stereo not given)	Nrf2 inh inconclusive
N#Cc1ccccc1NC(=O)c1ccccc1OCC(=O)NCc1ccco1	Nrf2 ARE act 11µM
CCN(CC)S(=O)(=O)c1nnc(NC(=O)COc2cccc(C)c2)s1	Nrf2 inh inconclusive
Cc1ccc(C)c(Nc2nnc(-c3ccc(C)c(S(=O)(=O)NCC4CCCO4)c3)c3ccccc23)c1 (stereo not given)	Nrf2 inh 23µM
CCCC(=O)NC(=S)Nc1ccc(S(=O)(=O)N2CCc3ccccc32)cc1	Nrf2 inh 21µM
O=C(Cn1nc(N2CCN(c3ccccc3)CC2)ccc1=O)Nc1ccc(F)cc1F	none
Cc1cccc(C(=O)Nc2ccc(-c3nc4cc(C(C)C)ccc4o3)cc2)c1	Nrf2 inh 14.6µM
COc1ccc(-n2c(=O)c3c(c4cc(OC)ccc4n3C)n(Cc3ccc(F)cc3Cl)c2=O)cc1	none
CCOc1ccc(-n2c(=O)c3c(C)c(C)sc3n(CC(=O)N3CCC(C)CC3)c2=O)cc1	none
Cc1ccc(N/C(N)=N/c2nc(C)cc(N3CCCCC3)n2)c(C)c1	A549 tox inconclusive, Nrf2 inh 13µM
O=C1C(=O)N(C2CCN(C(=O)c3ccccc3F)CC2)CCN1Cc1ccc(F)cc1	Nrf2 inh inconclusive
COC(=O)/C=C/c1ccsc1NC(C)=O	Nrf2 ARE act 12.6µM
Cc1c(C(=O)OCC(=O)c2c(N)n(CC(C)C)c(=O)n(C)c2=O)oc2ccccc12	Nrf2 inh inconclusive
O=S1(=O)C2CC3OC2(CC3c2ccc(F)cc2)CN1Cc1ccc(Cl)cc1 (stereo not given)	Nrf2 inh inconclusive (no result: Nrf2 ARE act)
Cn1c2cc(C#N)sc2c2cnn(Cc3ccccc3F)c(=O)c21	none (no result: Nrf2 ARE act)
CCc1ccc2[nH]c3nc(SCC(=O)NNC(=O)c4ccc(C(C)(C)C)cc4)nnc3c2c1	A549 tox 12µM, Nrf2 inh inconclusive
Cc1cccc2cc3c(N)c(C(=O)Nc4ccc(N5CCOCC5)cc4)sc3nc12	Pin1 inh inconclusive, Nrf2 inh 23µM
O=[S+]([O-])(c1ccc2c(c1)OCCO2)N1CCN([S+](=O)([O-])c2c(F)cc(F)cc2Br)CC1	none (no result: Nrf2 ARE act)
CCCCCCN1C=C/C(=C\C=C(C#N)C#N)c2ccccc21	A549 tox 6.51µM, Nrf2 inh 18.4µM
O=c1ccc(N=Nc2ccccc2)ccc1O	A549 tox 16.4µM, Pin1 inh inconclusive, Nrf2 inh inconclusive
C(=N\Nc1nc(-c2ccccc2)cs1)/c1cccnc1	none
N#C/C(=C/c1ccc(N2CCCCC2)o1)c1cccc(F)c1	Pin1 inh inconclusive, Nrf2 ARE act 14.1µM, Nrf2 inh inconclusive
C[n+]1ccc(/C=C/c2cccs2)cc1	A549 tox 8.2µM, Nrf2 inh 2.31µM
Cc1ccc(S(=O)(=O)N(C)C)cc1NC(=O)C(C)N(C)Cc1sccc1C (stereo not given)	Nrf2 inh 13µM
N#C/C(=N/Nc1ccc([N+](=O)[O-])cc1)C(=N)N1CCCCC1	A549 tox inconclusive, Nrf2 inh inconclusive
COc1ccc(-c2ccc(C3C4C=CCCC4(C)C(=O)N3Cc3ccccc3)c(F)c2)cc1 (stereo not given)	Nrf2 inh inconclusive (no result: Nrf2 ARE act)
